Key:
[1] = target: T1, Ephrin type-B receptor 2 (Homo sapiens) (UniProt P29323); settings: at 1 µM
T1 sequence (whole entry): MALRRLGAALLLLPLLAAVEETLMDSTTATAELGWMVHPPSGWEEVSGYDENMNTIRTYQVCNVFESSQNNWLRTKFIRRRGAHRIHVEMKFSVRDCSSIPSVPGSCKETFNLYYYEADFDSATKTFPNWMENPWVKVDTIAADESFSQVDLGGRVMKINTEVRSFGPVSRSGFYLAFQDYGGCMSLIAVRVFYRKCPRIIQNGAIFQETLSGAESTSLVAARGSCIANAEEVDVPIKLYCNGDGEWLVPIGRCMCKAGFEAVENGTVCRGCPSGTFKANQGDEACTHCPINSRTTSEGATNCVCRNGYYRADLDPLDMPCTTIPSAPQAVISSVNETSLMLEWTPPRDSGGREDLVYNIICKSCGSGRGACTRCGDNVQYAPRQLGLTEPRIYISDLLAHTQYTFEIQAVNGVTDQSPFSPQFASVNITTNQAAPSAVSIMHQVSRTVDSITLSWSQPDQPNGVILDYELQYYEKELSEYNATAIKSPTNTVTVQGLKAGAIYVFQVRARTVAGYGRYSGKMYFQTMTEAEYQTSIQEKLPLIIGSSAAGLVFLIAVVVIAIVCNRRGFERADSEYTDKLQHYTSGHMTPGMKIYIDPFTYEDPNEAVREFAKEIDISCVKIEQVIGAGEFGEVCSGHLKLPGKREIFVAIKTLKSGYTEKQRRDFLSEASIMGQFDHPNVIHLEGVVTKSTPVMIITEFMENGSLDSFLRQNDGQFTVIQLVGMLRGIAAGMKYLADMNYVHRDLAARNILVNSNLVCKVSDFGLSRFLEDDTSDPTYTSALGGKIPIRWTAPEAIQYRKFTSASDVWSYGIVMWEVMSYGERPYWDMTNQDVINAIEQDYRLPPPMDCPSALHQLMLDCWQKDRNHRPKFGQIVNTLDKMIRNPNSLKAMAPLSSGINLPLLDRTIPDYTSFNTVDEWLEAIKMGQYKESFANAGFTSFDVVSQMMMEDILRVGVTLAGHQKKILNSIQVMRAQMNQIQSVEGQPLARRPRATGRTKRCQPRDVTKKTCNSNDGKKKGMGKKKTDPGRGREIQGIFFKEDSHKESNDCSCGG

[2] = target: T2, Ephrin type-B receptor 3 (Homo sapiens) (UniProt P54753); settings: at 0.1 µM
T2 sequence (whole entry): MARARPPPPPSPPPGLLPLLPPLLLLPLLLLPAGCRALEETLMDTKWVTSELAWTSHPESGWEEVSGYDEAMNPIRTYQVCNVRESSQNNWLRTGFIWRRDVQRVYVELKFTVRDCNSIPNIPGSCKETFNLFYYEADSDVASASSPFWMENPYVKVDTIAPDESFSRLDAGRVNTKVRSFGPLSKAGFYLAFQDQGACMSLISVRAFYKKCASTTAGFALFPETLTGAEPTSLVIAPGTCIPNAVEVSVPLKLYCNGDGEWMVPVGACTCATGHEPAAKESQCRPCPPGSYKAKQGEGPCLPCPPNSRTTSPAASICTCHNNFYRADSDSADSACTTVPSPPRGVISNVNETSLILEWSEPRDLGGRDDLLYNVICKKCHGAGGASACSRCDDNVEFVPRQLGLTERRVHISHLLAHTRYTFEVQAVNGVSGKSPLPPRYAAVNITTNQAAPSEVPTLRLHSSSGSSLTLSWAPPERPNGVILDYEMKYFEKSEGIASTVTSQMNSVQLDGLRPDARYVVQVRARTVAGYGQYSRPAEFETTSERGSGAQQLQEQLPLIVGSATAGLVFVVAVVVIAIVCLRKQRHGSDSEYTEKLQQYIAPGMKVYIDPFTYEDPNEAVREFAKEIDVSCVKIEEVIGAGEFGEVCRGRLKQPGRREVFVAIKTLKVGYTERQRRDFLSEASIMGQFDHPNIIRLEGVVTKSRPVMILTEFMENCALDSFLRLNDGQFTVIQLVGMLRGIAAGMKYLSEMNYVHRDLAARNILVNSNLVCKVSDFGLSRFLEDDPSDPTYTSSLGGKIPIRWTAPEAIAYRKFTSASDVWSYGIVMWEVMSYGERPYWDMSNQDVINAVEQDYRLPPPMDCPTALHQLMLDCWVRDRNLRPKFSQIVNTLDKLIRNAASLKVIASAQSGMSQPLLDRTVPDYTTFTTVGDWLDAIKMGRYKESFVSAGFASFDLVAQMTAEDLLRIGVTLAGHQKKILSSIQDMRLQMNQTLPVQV

[3] = target: T2, Ephrin type-B receptor 3 (Homo sapiens); settings: at 1 µM
[4] = target: T3, Ephrin type-B receptor 4 (Homo sapiens) (UniProt P54760); settings: at 0.1 µM
T3 sequence (whole entry): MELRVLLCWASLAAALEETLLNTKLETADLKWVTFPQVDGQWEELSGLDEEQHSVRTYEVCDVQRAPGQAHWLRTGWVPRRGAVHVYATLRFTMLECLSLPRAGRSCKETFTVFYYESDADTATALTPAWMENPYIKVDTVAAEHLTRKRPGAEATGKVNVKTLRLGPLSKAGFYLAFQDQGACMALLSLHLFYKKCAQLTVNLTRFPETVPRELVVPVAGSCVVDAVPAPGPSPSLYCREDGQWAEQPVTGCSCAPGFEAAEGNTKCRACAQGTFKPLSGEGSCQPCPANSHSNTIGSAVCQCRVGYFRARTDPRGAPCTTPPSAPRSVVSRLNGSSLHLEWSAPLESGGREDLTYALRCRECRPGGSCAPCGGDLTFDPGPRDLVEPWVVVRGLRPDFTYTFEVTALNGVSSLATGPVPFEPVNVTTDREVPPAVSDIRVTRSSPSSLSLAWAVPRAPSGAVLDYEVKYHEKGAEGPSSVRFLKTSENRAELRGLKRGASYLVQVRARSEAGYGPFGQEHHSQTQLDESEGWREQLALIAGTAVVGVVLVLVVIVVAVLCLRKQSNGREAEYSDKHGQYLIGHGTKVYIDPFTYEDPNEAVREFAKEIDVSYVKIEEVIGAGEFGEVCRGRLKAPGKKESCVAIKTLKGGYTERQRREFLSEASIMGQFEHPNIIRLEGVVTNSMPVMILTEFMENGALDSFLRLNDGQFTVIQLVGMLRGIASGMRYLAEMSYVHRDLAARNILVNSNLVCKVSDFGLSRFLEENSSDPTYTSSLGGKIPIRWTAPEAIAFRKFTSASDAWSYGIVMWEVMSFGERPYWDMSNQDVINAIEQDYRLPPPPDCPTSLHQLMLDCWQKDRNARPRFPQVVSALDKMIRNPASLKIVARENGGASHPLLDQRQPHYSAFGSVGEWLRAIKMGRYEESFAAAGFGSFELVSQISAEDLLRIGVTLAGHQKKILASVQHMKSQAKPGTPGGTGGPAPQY

[5] = target: T3, Ephrin type-B receptor 4 (Homo sapiens); settings: at 1 µM
[6] = target: Receptor tyrosine-protein kinase erbB-2 (Homo sapiens) (UniProt P04626); settings: at 0.1 µM
Receptor tyrosine-protein kinase erbB-2 (Homo sapiens), sequence (P04626 whole entry): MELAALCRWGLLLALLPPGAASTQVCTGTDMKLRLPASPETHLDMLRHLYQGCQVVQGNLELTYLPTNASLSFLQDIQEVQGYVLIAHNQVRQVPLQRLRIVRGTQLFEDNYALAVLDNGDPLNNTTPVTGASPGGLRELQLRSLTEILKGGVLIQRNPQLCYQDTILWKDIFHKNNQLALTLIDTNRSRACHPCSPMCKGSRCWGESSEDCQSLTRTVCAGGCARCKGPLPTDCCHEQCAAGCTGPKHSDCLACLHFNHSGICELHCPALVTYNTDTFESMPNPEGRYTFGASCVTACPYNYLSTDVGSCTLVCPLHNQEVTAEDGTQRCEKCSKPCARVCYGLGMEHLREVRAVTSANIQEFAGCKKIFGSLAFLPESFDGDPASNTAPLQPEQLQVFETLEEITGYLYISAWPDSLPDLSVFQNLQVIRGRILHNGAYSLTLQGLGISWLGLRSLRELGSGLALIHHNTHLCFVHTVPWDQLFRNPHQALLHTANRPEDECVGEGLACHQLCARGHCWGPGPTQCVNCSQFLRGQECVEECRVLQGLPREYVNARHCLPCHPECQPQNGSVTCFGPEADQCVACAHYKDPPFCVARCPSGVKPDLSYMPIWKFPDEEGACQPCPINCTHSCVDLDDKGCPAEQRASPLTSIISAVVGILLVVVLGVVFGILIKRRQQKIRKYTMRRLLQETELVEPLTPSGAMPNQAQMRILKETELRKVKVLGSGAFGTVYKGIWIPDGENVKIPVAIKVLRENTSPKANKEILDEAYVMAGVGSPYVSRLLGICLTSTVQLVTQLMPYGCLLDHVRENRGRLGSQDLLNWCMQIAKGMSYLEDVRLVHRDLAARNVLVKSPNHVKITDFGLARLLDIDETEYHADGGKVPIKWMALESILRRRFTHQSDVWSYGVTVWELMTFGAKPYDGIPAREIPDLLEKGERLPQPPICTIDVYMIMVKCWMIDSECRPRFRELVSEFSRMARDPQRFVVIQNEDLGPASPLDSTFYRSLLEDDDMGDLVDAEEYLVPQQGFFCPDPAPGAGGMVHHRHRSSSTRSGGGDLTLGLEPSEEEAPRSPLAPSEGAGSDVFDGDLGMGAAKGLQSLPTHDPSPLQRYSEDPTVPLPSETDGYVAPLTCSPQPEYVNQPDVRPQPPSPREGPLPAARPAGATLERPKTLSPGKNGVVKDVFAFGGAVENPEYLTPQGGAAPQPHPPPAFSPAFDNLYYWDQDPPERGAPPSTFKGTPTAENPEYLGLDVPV

[7] = target: Receptor tyrosine-protein kinase erbB-2 (Homo sapiens) (UniProt P04626); settings: at 1 µM
[8] = target: Receptor tyrosine-protein kinase erbB-4 (Homo sapiens) (UniProt Q15303); settings: at 0.1 µM
Receptor tyrosine-protein kinase erbB-4 (Homo sapiens), sequence (Q15303 whole entry): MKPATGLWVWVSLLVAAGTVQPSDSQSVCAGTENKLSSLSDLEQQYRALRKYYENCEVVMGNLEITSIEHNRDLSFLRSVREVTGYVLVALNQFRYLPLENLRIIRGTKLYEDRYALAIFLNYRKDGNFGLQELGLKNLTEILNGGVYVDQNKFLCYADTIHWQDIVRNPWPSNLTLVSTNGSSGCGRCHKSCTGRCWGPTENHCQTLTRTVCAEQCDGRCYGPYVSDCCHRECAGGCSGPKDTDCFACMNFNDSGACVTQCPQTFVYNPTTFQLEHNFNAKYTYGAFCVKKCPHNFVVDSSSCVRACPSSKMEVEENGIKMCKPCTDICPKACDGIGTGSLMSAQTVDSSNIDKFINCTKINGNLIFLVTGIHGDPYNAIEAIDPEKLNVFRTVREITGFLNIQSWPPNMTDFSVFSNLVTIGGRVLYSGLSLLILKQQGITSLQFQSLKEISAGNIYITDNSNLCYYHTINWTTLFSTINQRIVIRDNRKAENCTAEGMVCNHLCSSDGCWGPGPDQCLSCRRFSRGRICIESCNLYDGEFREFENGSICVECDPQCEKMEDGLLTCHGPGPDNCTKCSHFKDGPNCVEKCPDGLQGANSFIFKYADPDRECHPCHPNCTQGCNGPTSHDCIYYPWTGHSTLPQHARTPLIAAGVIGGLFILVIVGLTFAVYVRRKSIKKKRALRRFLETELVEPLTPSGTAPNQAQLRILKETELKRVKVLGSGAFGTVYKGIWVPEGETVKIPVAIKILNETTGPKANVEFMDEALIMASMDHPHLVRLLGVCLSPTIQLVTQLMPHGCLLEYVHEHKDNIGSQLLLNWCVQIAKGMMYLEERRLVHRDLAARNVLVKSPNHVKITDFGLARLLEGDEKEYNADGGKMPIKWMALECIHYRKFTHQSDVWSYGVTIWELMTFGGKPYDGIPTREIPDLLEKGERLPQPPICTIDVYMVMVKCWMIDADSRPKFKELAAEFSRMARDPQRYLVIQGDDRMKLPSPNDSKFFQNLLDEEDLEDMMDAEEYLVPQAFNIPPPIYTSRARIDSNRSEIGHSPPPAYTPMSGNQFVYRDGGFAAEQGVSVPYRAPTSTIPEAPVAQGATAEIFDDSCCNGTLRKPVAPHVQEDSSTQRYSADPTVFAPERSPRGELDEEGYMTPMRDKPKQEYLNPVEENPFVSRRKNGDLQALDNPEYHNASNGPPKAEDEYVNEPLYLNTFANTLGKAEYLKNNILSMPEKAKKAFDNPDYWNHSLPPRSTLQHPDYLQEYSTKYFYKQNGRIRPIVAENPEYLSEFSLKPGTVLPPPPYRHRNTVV

[9] = target: Receptor tyrosine-protein kinase erbB-4 (Homo sapiens) (UniProt Q15303); settings: at 1 µM
[10] = target: Tyrosine-protein kinase Fer (Homo sapiens) (UniProt P16591); settings: at 0.1 µM;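 note: reported figures are averaged percent inhibition of FER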
Tyrosine-protein kinase Fer (Homo sapiens), sequence (P16591 whole entry, looked up): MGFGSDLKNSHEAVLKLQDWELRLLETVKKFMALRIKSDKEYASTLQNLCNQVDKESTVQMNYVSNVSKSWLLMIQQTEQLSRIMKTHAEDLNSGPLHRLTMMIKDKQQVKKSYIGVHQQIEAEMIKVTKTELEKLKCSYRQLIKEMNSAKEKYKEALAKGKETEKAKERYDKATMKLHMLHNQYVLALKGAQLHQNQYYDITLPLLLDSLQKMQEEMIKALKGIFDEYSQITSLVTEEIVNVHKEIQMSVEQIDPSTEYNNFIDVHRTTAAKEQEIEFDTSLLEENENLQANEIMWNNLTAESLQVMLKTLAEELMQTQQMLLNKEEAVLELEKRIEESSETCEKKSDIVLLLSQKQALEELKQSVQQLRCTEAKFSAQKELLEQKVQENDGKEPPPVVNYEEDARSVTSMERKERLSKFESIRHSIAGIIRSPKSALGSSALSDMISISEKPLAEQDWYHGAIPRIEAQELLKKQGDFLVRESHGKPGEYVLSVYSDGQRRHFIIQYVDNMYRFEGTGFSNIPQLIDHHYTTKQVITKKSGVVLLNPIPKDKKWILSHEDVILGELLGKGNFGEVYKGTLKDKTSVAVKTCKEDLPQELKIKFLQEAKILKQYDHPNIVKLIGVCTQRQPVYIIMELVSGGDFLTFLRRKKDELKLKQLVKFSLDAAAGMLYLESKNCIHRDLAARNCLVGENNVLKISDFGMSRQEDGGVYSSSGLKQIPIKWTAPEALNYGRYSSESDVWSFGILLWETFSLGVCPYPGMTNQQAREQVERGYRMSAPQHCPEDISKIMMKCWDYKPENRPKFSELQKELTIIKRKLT

Structure (SMILES) | inhibition [1] | inhibition [2] | inhibition [3] | inhibition [4] | inhibition [5] | inhibition [6] | inhibition [7] | inhibition [8] | inhibition [9] | inhibition [10]
COc1ccc(-c2ccncc2)cc1C(N)=O | 8.22% | 3.97% | 3.63% | 1% | 2.03% | 1.06% | 2.95% | 6.21% | 12.3% | 4.03%
CCn1c(-c2nonc2N)nc2cncc(C(=O)N3CCNCC3)c21 | 7.73% | 3.36% | 3.77% | 2.94% | 3.87% | 38.2% | 2.97% | 9.03% | 10.6% | 1.53%
COc1ccc(COc2ccc(Cc3cnc(N)nc3N)cc2OC)cc1 | 8.3% | -1.18% | -4.82% | 0.94% | 3.27% | -1.55% | -2.79% | 3.15% | 3.43% | 2.14%
COc1ccccc1Nc1ncc(-c2ccccc2)o1 | 10.8% | 2.82% | 3.43% | 1.6% | 5.33% | 0.38% | 6.93% | 8.18% | 15.7% | 4.02%
COc1cc2ncn(-c3cc(OCc4ccccc4Cl)c(C(N)=O)s3)c2cc1OC | 7.08% | 2.15% | 1.6% | 0.55% | 3.38% | -1% | 2.47% | -1.93% | 9.17% | 2.47%
COc1cc(C=NNc2ncnc3c2cnn3-c2ccccc2)ccc1O | 18.2% | 3.59% | -2.55% | 2.58% | 9.64% | 1.75% | -2.49% | 3.71% | 6.51% | -3.39%
CC1=C(C(=O)Nc2ccc3[nH]ncc3c2)C(c2ccc3ccccc3c2)CC(=O)N1 (centres undefined) | 8.42% | 4.2% | 4.54% | 3.21% | 3.76% | 0.89% | 2.88% | 12.7% | 39.6% | 2.1%
Cc1cc(O)cc(C)c1/C=C/c1cncc(-c2nn[nH]n2)c1 | 61.5% | -0.26% | 5.69% | 3.89% | 46.2% | 1.86% | 0.56% | 12.1% | 36.7% | 4.18%
CNC(=O)c1cncc(/C=C/c2c(Cl)cccc2Cl)c1 | 29.2% | -2.12% | 2.92% | 2.4% | 74.1% | 3.2% | 3.13% | -0.22% | 8.83% | 0.6%
COC(=O)Nc1nc2cc(Oc3ccc(NC(=O)Nc4cccc(C(=O)O)c4)cc3)ccc2[nH]1 | 3.77% | -0.56% | -3.97% | -2.57% | -4.05% | -0.03% | 3.5% | 2.52% | 0.22% | -1.22%
NS(=O)(=O)c1ccc(N/N=C2\C(=O)Nc3ccc(C(=O)NCCc4c[nH]cn4)cc32)cc1 | 16.2% | 3.04% | 0.13% | 4.11% | 6.29% | 1.36% | 1.09% | 6.82% | 7.51% | 
N#Cc1c(NC(=O)c2cccc3ccccc23)sc2c1CCCC2 | 6.91% | 5.39% | 3.56% | 3.79% | 3.28% | 1.65% | -0.24% | 6.37% | 8.55% | 2.88%
Cc1cccc(-c2n[nH]cc2-c2ccc3ncccc3n2)n1 | 5.67% | 2.71% | 1.95% | -0.2% | 2.61% | 1.42% | -0.81% | 2.27% | 4% | 0.04%
COC(=O)Nc1nc2cc(Oc3cccc(NC(=O)Nc4cc(C(F)(F)F)ccc4F)c3)ccc2[nH]1 | 8.15% | 2.88% | 0.33% | 0.65% | 2.71% | -1.15% | -2.43% | 3.99% | 6.3% | 0.75%
COc1ccc2cc(-c3c(-c4ccncc4)nc(-c4ccc([S+](C)[O-])cc4)n3C)ccc2c1 (centres undefined) | 6.51% | 5.38% | 4.12% | 2.71% | 6.99% | 2.07% | -0.38% | 12.1% | 23.1% | 1.4%
CN(C)c1cc2c(Nc3ccc4nc(Cc5ccccc5)[nH]c4c3)ncnc2cn1 | 15.3% | 4.07% | 4.22% | 4.92% | 3.25% | 20% | 67.7% | 101% | 99.7% | 5.55%

From ChEMBL document CHEMBL1961873, “Compounds: GSK PKIS; Assays: Nanosyn kinase panel” (2012)
